About 83,000 compounds went through this panel and 20% of them were active in at least one assay; those are over-represented in the sample as a whole.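 The test compound was applied at a single concentration to cells in 96-well plates for 48 hours, and percent growth was recorded.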 Activity calls are given as the source filed them.
test system: HOP-92 NSCLC; assay: NCI-60 one-dose screen, 48 h (100 = growth as untreated, 0 = no growth, -100 = all killed); details: 10 µM unless noted
Description: Growth inhibition of the HOP-92 human Non-Small Cell Lung tumor cell line is measured as a screen for anti-cancer activity. Cells are grown in 96 well plates and exposed to the test compound for 48 hours. Compounds are tested at a single concentration, which is 10^-5 M for most compounds. The reported endpoint is percent growth (GI% or GIPRCNT), where numbers from 0 - 100% represent growth inhibition, and numbers from -100% - 0 represent cell death. For example, a value of 40 represents 60% growth inhibition. A value of 0 means no net growth occurred over the course of the experiment. A value of -40 indicates 40% of cells at the beginning of the experiment died by the end of the experiment. A value of -100 means all cells are dead at the end of the experiment.
NCI-60 Human Tumor Cell Lines Screen was performed using the standard one-dose NCI protocol, which is described in more detail at https://dtp.cancer.gov/discovery_development/nci-60/default.htm.
Compounds with GIPRCNT values below 10 were considered active. Activity score was based on GIPRCNT using the following formula: […]
Score is 0 for GIPRCNT values of 100 or above, 50 for GIPRCNT values of 0, and 100 for GIPRCNT values of -100.

Compound	growth
CCCCOc1ccc(NC(=O)c2sc3nc(C)ccc3c2N)cc1	-37.2% (active)
Cc1cc(C)cc(NC(=O)Cn2cc(COn3nnc4ccccc43)nn2)c1	117% (inactive)
C=C1CCC2C3(C)COC(c4ccccc4F)OC3CCC2(C)C1CC(O)C1=CCOC1=O (stereo not given)	55.5% (inactive)
COc1cc2nc(SCc3ccccc3)n(-c3ccc(Cl)cc3)c(=O)c2cc1OC	-30.2% (active)
N#Cc1c(-c2cccnc2)cc(-c2ccc3ccccc3c2)[nH]c1=O	78.5% (inactive)
CC1=C(C(=O)c2ccccc2)C(c2cccc3ccccc23)n2c(nc3ccccc32)N1 (stereo not given)	60.4% (inactive)
CC1(C)CC[C@]2(C(=O)O)CC[C@]3(C)C(=CCC4[C@@]5(C)C[C@@H](O)[C@@H]6OC(c7ccccc7Br)OC[C@@]6(C)C5CC[C@]43C)C2C1 (stereo not given in full)	-1.51% (active)
CC(=O)Nc1ccc(-n2cnc3ccc(-c4ccc(O)cc4)cc32)cc1	66% (inactive)
C=Cn1cc(C(=O)O)c(=O)c2cc(F)c(N3CCN(c4nccc(-c5nccs5)n4)CC3)cc21	-32.7% (active)
COc1cc2oc(-c3cccc(NC(=O)[C@H](CC(N)=O)NC(=O)OC(C)(C)C)c3)cc(=O)c2c(OC)c1OC	74.9% (inactive)
O=C(c1ccccc1)c1ccc2nc(-c3ccc(F)cc3)[nH]c2c1	90.5% (inactive)
COc1cc(/C=C/C(=O)c2ccc(C)cc2)ccc1Oc1nc(Nc2ccc(F)cc2)nc(N(C)C)n1	52.7% (inactive)
CCCCSc1nc(NCCc2c[nH]c3ccccc23)c(C#N)c(-c2ccc(F)cc2)n1	55.7% (inactive)
CN(C)CCCNC(=O)c1cc(NC(=O)c2cc(NC(=O)c3ccc(/C=C/c4ccccc4)cc3)cn2C)cn1C	-1.72% (active)
CSc1ccc(C(=O)Nc2ccc3nn(/C(C#N)=C/c4ccccn4)nc3c2)cc1	-48.5% (active)
CSc1ccc(NC(=O)c2ccc3nn(/C(C#N)=C/c4ccccn4)nc3c2)cc1	-33.9% (active)
CCCCCCCCc1ccc(S(=O)(=O)Nc2ccc(CC)cc2C(=O)O)cc1	71% (inactive)
CN1CCN(Cc2ccc(C(=O)Nc3cccc(C#Cc4cccc5[nH]nc(N)c45)c3)cc2C(F)(F)F)CC1	-87.7% (active)
Cc1cc2c(cc1Cl)C(=O)/C(=C/c1ccc(F)cc1)O2	93.4% (inactive)
C=C1CC[C@@H]2[C@]3(C)COC(c4cn(-c5ccccc5)nc4-c4cccc([N+](=O)[O-])c4)O[C@@H]3CC[C@@]2(C)[C@@H]1C/C=C1/C(=O)OC[C@H]1O (stereo not given in full)	-84.3% (active)

Compound	growth
N/C(=N\N=C\c1ccc([N+](=O)[O-])cc1)c1c(N)nc(=S)[nH]c1-c1ccc(Cl)cc1Cl	2.04% (active)
CC1[C@H]2[C@H](C[C@H]3[C@@H]4CC=C5c6sc(Nc7ccccc7F)nc6CC[C@]5(C)[C@H]4CC[C@@]32C)O[C@]12CC[C@@H](C)CO2 (stereo not given in full)	-59.2% (active)
C=C1CCC2C3(C)COC(c4cc(F)cc(F)c4)OC3CCC2(C)C1CC(O)C1=CCOC1=O (stereo not given)	46.2% (inactive)
COc1cc2c(c(OC)c1OC)C(=O)CC(c1cccc(NC(=O)c3cc(NC(=O)[C@@H](N)CO)ccc3C)c1)O2 (stereo not given in full)	114% (inactive)
CCCCCCCCc1ccc(C(=O)Nc2cccc(P(=O)(O)O)c2)cc1	114% (inactive)
O=C1c2c(c3c4cc(F)ccc4oc3c3[nH]c4ccc(Br)cc4c23)C(=O)N1O	-39.4% (active)
O=C(COc1ccc(NC(=O)Nc2ccc(Cl)c(Cl)c2)cc1)N=Nc1c(O)[nH]c2ccc(Br)cc12	-43.5% (active)
COc1ccc(C(=O)/C=C/c2ccccc2Br)cc1S(N)(=O)=O	76.8% (inactive)
Cn1cc(-c2nnc(N)nc2-c2c[nH]c3ccccc23)c2cccnc21	87.1% (inactive)
COc1cc2c(c(OC)c1OC)C(=O)CC(c1cccc(NC(=O)c3cc(NC(=O)[C@H](C)N)ccc3Cl)c1)O2 (stereo not given in full)	17.9% (inactive)
COc1cc2c(c(OC)c1OC)C(=O)CC(c1cccc(NC(=O)c3cc([N+](=O)[O-])ccc3Cl)c1)O2 (stereo not given)	36.3% (inactive)
Cc1cc(=O)oc2cc(OCCCCOc3ccc(/C=C/C(=O)Nc4ccccc4N)cc3)ccc12	83% (inactive)
C#CCOc1cc(N(CC)CC)ccc1C(C(=O)NC(C)(C)C)N(C(=O)C1CCc2cc(F)ccc2O1)c1ccc(F)cc1 (stereo not given)	39.8% (inactive)
Cc1ccc([C@H]2C(C(=O)c3ccc(Cl)cc3)C3(N[C@@H]2c2ccccc2)C(=O)Nc2ccc(Cl)cc23)cc1 (stereo not given in full)	16.6% (inactive)
S=C(Nc1ccccc1)Nc1ccc(OCc2nc3ccccc3[nH]2)cc1	74.8% (inactive)
CCC(C)(C)c1ccc(OCCCCCCN2CCN(c3ccncc3)CC2)cc1	-27.8% (active)
NS(=O)(=O)c1ccc(-n2cc(-c3cccc(NC(=O)c4cc(Cl)cc(Cl)c4)c3)nn2)cc1	98.4% (inactive)
C#CCOc1cc(N(CC)CC)ccc1C(C(=O)NC(C)(C)C)N(C(=O)C1CCc2cc(F)ccc2O1)c1ccccc1Br (stereo not given)	56.4% (inactive)
NS(=O)(=O)c1ccc(-n2cc(-c3cccc(NC(=O)c4ccc(Cl)c(C(F)(F)F)c4)c3)nn2)cc1	-5.36% (active)
COc1cc2oc(-c3cccc(C(=O)Nc4ccc(Cl)cc4)c3)cc(=O)c2c(OCCNC(=O)[C@H](CO)NC(=O)OC(C)(C)C)c1OC	-2.01% (active)

— PubChem BioAssay (NCI)
